“And” between values parts separate entries of the source, which are not always exact repeats. Identical values can stand only once. Entries with a potency or affinity are not part of this list.
Experiments:
Klebsiella pneumoniae = conditions: Concentration 32 ug.mL-1, ASSAY_TEST Inhibition of Bacterial Growth, detection method Absorption (OD600), MEDIA CAMHB, plate type 384well, NBS, CORNING #3640, time 18 hr
Candida albicans = conditions: 32 ug/mL
Cryptococcus neoformans = conditions: Concentration 32 ug.mL-1, ASSAY_TEST Inhibition of Fungal Growth, detection method Resazurin, Absorption (OD600-OD570), plate type 384well, NBS, CORNING #3640

## COC(=O)C1CCN(Cc2ccccc2)CC1
Klebsiella pneumoniae
  Inhibition: 4.25%
Candida albicans
  Inhibition: 4.82%
Cryptococcus neoformans
  Inhibition: -2.37%

## CC1(C)OS(=O)(=O)C2=C1NC(N)=C(C#N)C2c1ccccc1 (stereo unspecified)
Klebsiella pneumoniae
  Inhibition: 11.24%
Candida albicans
  Inhibition: 0.27%
Cryptococcus neoformans
  Inhibition: -2.35%

## Cc1[nH]nc2c1C(c1ccc(O)c(O)c1)C(C#N)=C(N)O2 (stereo unspecified)
Klebsiella pneumoniae
  Inhibition: 21.92%
Candida albicans
  Inhibition: 0.31%
Cryptococcus neoformans
  Inhibition: 0.65%

## COc1ccc(C2C(C#N)=C(N)Oc3c2ccc2ccccc32)cc1 (stereo unspecified)
Klebsiella pneumoniae
  Inhibition: 9.52%
Candida albicans
  Inhibition: 1.55%
Cryptococcus neoformans
  Inhibition: -40.73%

## CC(=O)NCCc1ccccc1
Klebsiella pneumoniae
  Inhibition: 14.22%
Candida albicans
  Inhibition: 1.13%
Cryptococcus neoformans
  Inhibition: -3.47%

## Cl.ClCCCCN1CCCCC1
Klebsiella pneumoniae
  Inhibition: -0.73%
Candida albicans
  Inhibition: -0.33%
Cryptococcus neoformans
  Inhibition: -8.6%

## O=C1OC(c2ccc([N+](=O)[O-])cc2)=NC1=Cc1ccccc1
Klebsiella pneumoniae
  Inhibition: 6.09%
Candida albicans
  Inhibition: 1.83%
Cryptococcus neoformans
  Inhibition: -5.52%

## COc1nc2nc3c(c(N)c2cc1C#N)CCCC3
Klebsiella pneumoniae
  Inhibition: 13.26%
Candida albicans
  Inhibition: 2.72%
Cryptococcus neoformans
  Inhibition: -84.27%

## O=C(NN=Cc1c[nH]c2ccccc12)c1cccc2ccccc12
Klebsiella pneumoniae
  Inhibition: 12.1%
Candida albicans
  Inhibition: 1.76%
Cryptococcus neoformans
  Inhibition: -3.56%

## N#CC1(Br)C(=NBr)Oc2c(ccc3ccccc23)C1c1ccccc1[N+](=O)[O-] (stereo unspecified)
Klebsiella pneumoniae
  Inhibition: 24.4%
Candida albicans
  Inhibition: 25%
Cryptococcus neoformans
  Inhibition: -80.63%

## Nc1c2c(nc3c1C(c1ccc(O)cc1)c1c(ccc4ccccc14)O3)CCCC2 (stereo unspecified)
Klebsiella pneumoniae
  Inhibition: 8.92%
Candida albicans
  Inhibition: 2.15%
Cryptococcus neoformans
  Inhibition: -0.6%

## COc1ccc(C=C2N=C(c3ccccc3)SC2=O)cc1
Klebsiella pneumoniae
  Inhibition: 19.45%
Candida albicans
  Inhibition: 0.65%
Cryptococcus neoformans
  Inhibition: -2.03%

## C#CCN(C)Cc1cc2cc(OC)ccc2n1C
Klebsiella pneumoniae
  Inhibition: 12.36%
Candida albicans
  Inhibition: 5.35%
Cryptococcus neoformans
  Inhibition: -77.43%

## CC(C)C(=O)N/N=C/c1c[nH]c2ccccc12
Klebsiella pneumoniae
  Inhibition: 19.59%
Candida albicans
  Inhibition: -0.11%
Cryptococcus neoformans
  Inhibition: -5.03%

## CCOC(=O)C1=C(C)Oc2nc3c(c(N)c2C1c1nccn1C)CCCCC3 (stereo unspecified)
Klebsiella pneumoniae
  Inhibition: 6.14%
Candida albicans
  Inhibition: 3.82%
Cryptococcus neoformans
  Inhibition: -4.74%

## Cc1ccc(CNNC(N)=O)cc1.Cl
Klebsiella pneumoniae
  Inhibition: 11.02%
Candida albicans
  Inhibition: -0.27%
Cryptococcus neoformans
  Inhibition: -5.64%

## CC(=O)Oc1cccc(C=C2N=C(c3ccccc3)OC2=O)c1
Klebsiella pneumoniae
  Inhibition: 1.18%
Candida albicans
  Inhibition: 2.1%
Cryptococcus neoformans
  Inhibition: -5.65%

## N#CC1=C(N)Oc2ccc3ccccc3c2C1c1ccccc1[N+](=O)[O-] (stereo unspecified)
Klebsiella pneumoniae
  Inhibition: 9.29%
Candida albicans
  Inhibition: 2.32%
Cryptococcus neoformans
  Inhibition: -44.45%

## C/C(Cc1ccccc1)=N/NC(=O)c1c[nH]c2ccc(O)cc12
Klebsiella pneumoniae
  Inhibition: 5.8%
Candida albicans
  Inhibition: 0.37%
Cryptococcus neoformans
  Inhibition: 4.37%

## Cn1ccnc1C1c2ccc3cccnc3c2Oc2nc3c(c(N)c21)CCCCC3 (stereo unspecified)
Klebsiella pneumoniae
  Inhibition: 9.25%
Candida albicans
  Inhibition: 2.52%
Cryptococcus neoformans
  Inhibition: -79.42%

## N#CC1(Br)C(=NBr)Oc2c(ccc3ccccc23)C1c1cccc([N+](=O)[O-])c1 (stereo unspecified)
Klebsiella pneumoniae
  Inhibition: 24.92%
Candida albicans
  Inhibition: 10.2%
Cryptococcus neoformans
  Inhibition: -69.53%

## NC1(C(=O)O)CC1c1ccc2c(c1)OCO2 (stereo unspecified)
Klebsiella pneumoniae
  Inhibition: 1.95%
Candida albicans
  Inhibition: -1.13%
Cryptococcus neoformans
  Inhibition: -2.53%

## O=C1SC(SCc2ccccc2)=NC1=Cc1ccc2c(c1)OCO2
Klebsiella pneumoniae
  Inhibition: -9.46%
Candida albicans
  Inhibition: 1.96%
Cryptococcus neoformans
  Inhibition: -6.24%

## N#CC1=C(Cl)Oc2c(ccc3ccccc23)C1c1ccccc1 (stereo unspecified)
Klebsiella pneumoniae
  Inhibition: 10.59%
Candida albicans
  Inhibition: 4.15%
Cryptococcus neoformans
  Inhibition: -59.47%

## N#Cc1cc(C#N)c(N2CCCCC2)nc1Cl
Klebsiella pneumoniae
  Inhibition: 12.8%
Candida albicans
  Inhibition: 0.28%
Cryptococcus neoformans
  Inhibition: -0.7%

## CCOC(=O)c1c(C)nc2nc3c(c(N)c2c1-c1ccc(Cl)cc1)CCCCC3
Klebsiella pneumoniae
  Inhibition: 1.2%
Candida albicans
  Inhibition: -0.36%
Cryptococcus neoformans
  Inhibition: -57.83%

## C#CCN(C)c1nc(NC2CCN(Cc3ccccc3)CC2)c(C#N)c(-c2ccccc2)c1C#N
Klebsiella pneumoniae
  Inhibition: -4.36%
Candida albicans
  Inhibition: 3.34%
Cryptococcus neoformans
  Inhibition: -29.11%

## COC(=O)C(C#N)=Cc1ccccc1
Klebsiella pneumoniae
  Inhibition: 12.71%
Candida albicans
  Inhibition: 3.86%
Cryptococcus neoformans
  Inhibition: -2.58%

## COC(=O)/C(=C/c1ccc(O)cc1)NC(=O)c1ccccc1
Klebsiella pneumoniae
  Inhibition: -14.62%
Candida albicans
  Inhibition: 1.73%
Cryptococcus neoformans
  Inhibition: -3.07%

## CC1=NC(=Cc2ccc([N+](=O)[O-])cc2)C(=O)O1
Klebsiella pneumoniae
  Inhibition: -0.23%
Candida albicans
  Inhibition: -0.54%
Cryptococcus neoformans
  Inhibition: -1.41%

## C=C1CNc2c(C#N)c(-c3ccccc3)c(C#N)c(=N)n21
Klebsiella pneumoniae
  Inhibition: 0.65%
Candida albicans
  Inhibition: 3.22%
Cryptococcus neoformans
  Inhibition: -41.17%

## C#CCN1CCc2nc3nc(NC4CCN(Cc5ccccc5)CC4)c(C#N)cc3c(N)c2C1
Klebsiella pneumoniae
  Inhibition: 10.49%
Candida albicans
  Inhibition: 5.66%
Cryptococcus neoformans
  Inhibition: -17.48%

## COc1ccc2c(c1)cc(C(=O)O)n2C
Klebsiella pneumoniae
  Inhibition: 11.78%
Candida albicans
  Inhibition: 31.1%
Cryptococcus neoformans
  Inhibition: -23.41%

## COc1ccc(C2c3c(ccc4ccccc34)OC(=N)C2(Br)C#N)cc1OC (stereo unspecified)
Klebsiella pneumoniae
  Inhibition: 2.61%
Candida albicans
  Inhibition: 7.63%
Cryptococcus neoformans
  Inhibition: -66.17%

## CC1Cc2c(nc3c(c2N)CCCC3)NC1=O (stereo unspecified)
Klebsiella pneumoniae
  Inhibition: 17.01%
Candida albicans
  Inhibition: 1.73%
Cryptococcus neoformans
  Inhibition: -61.31%

## CC1=NC(=Cc2ccccc2)C(=O)S1
Klebsiella pneumoniae
  Inhibition: 11%
Candida albicans
  Inhibition: 0.37%
Cryptococcus neoformans
  Inhibition: -6.24%

## CCOC(=O)c1c(C)nc(N)c(C#N)c1-c1cccs1
Klebsiella pneumoniae
  Inhibition: -1.63%
Candida albicans
  Inhibition: 2.63%
Cryptococcus neoformans
  Inhibition: -31.89%

## COc1ccc2c(c1)cc(CNc1ccccc1)n2C
Klebsiella pneumoniae
  Inhibition: 12.88%
Candida albicans
  Inhibition: 1.07%
Cryptococcus neoformans
  Inhibition: -85.66%

## COc1ccc(C2c3ccc4ccccc4c3OC(=NBr)C2(Br)C#N)cc1 (stereo unspecified)
Klebsiella pneumoniae
  Inhibition: 6.43%
Candida albicans
  Inhibition: 2.22%
Cryptococcus neoformans
  Inhibition: -24.77%

## CC1=C(C(=O)N2[C@@H]3C[C@H]4CCC3(CS2(=O)=O)C4(C)C)C(c2ccccc2)C(C#N)=C(N)O1 (stereo partly specified)
Klebsiella pneumoniae
  Inhibition: 14.51%
Candida albicans
  Inhibition: 3.41%
Cryptococcus neoformans
  Inhibition: -6.44%

## N#Cc1cc(C#N)c(NCCCCC2CCN(Cc3ccccc3)CC2)nc1N
Klebsiella pneumoniae
  Inhibition: 18.34%
Candida albicans
  Inhibition: 1.01%
Cryptococcus neoformans
  Inhibition: -105.28%

## N#Cc1cc(C#N)c(NC2CCN(Cc3ccccc3)CC2)nc1N
Klebsiella pneumoniae; 32 ug/mL
  Inhibition: 9.31% and 4.29%
Candida albicans
  Inhibition: 1.61% and 2.76%
Cryptococcus neoformans; 32 ug/mL
  Inhibition: -42.03% and -48.76%

Reference: ChEMBL document CHEMBL4513135, “CO-ADD screening of IQOG CSIS (Spain) compounds”
